Compound activity: PubChem, National Center for Advancing Translational Sciences (NCATS)
TrxR1 inh: rat TrxR1 inhibition. recombinant rTrxR1, NADPH fluorescence consumption, selenite substrate. O89049. Potency, µM (series often up to 114 µM), for inactives: at the highest dose activity change, negative = inhibition, usual class: inhibitors. actives 1% (n = 390,000). AID 588453; also: nearly all actives have a fitted effect of over 65% in size
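Rat TrxR1 (90 nM in the dispensed reagent) was pre-reduced with 400 uM NADPH for 5 min at room temperature, then incubated with compound for 15 min. After 400 uM selenite was added, NADPH fluorescence (Ex 340/Em 450 nm) was followed for 8 min.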
VDR inhibitor: vitamin D3 receptor (human) inhibition; P11473; VDR-SRC2-3 peptide fluorescence polarization, 2 h; Potency, µM, for the others: max response, negative = inhibition, hits mostly inhibitors; actives 0.93% (n = 400,000); AID 504847
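Measured by FP: displacement of SRC2-3 coactivator peptide from VDR by library compounds, following a two-hour ambient incubation.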
Sfp PPTase inh: inhibitors of Bacillus subtilis Sfp phosphopantetheinyl transferase; Biochemical Sfp PPTase activity, qHTS; Potency, µM, without a hit: largest response in the series, negative = inhibition, hits mostly inhibitors; actives 3.5% (n = 310,000); AID 1490;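 also: the enzyme is Sfp with the accession as filed and its product quenches rhodamine fluorescence; 0% = enzyme reaction without inhibitor and -100% = no enzyme wells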
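Compounds were incubated with enzyme (final 15 nM) for 15 min at room temperature before substrate addition started the reaction. Fluorescence at 525 nm excitation, 598 nm emission was recorded immediately and after 30 minutes.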
PLK1 PBD block: PLK1 (human) polo-box domain binding inhibition. P53350. Plk1 PBD binding of FITC phosphopeptide, fluorescence polarization. Potency, µM, inactives show max response, negative = inhibition, hits mostly inhibitors. actives 2.8% (n = 360,000). AID 720504; also: series mostly up to about 57 µM; nearly all actives have a fitted effect of over 65% in size
Target sequence (P53350 whole entry, looked up, the tested form may be a part): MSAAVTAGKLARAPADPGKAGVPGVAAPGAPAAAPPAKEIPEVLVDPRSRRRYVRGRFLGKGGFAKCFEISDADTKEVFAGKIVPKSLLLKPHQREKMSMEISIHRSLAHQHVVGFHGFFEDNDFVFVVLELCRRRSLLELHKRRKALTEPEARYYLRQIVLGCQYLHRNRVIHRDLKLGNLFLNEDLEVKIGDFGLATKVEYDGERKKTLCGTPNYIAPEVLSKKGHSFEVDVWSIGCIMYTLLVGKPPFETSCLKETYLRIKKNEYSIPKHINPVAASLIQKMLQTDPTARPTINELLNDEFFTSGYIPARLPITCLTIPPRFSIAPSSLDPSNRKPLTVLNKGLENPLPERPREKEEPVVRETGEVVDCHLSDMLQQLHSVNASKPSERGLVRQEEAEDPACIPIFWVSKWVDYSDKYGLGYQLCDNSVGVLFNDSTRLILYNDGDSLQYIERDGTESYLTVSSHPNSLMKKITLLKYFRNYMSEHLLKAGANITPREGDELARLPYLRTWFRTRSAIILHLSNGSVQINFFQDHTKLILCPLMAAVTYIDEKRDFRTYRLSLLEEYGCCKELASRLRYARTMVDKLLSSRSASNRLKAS
IDH1 R132H inh: inhibitors of human mutant IDH1 R132H; O75874; Potency, µM (highest dose often 76.6 µM), without a hit: at the top dose activity change, negative = inhibition, usual class: inhibitors; IDH1-R132H enzyme, NADPH consumption, diaphorase/resazurin fluorescence; actives 0.093% (n = 390,000); also: nearly all actives have a fitted effect of over 65% in size
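IDH1-R132H (0.5 ug/mL) preincubated 30 min with compound, then NADPH (0.016 mM) and alpha-KG (2 mM) added; 80 min at RT, pH 7.5. Remaining NADPH coupled via diaphorase/resazurin to fluorescence (540/590 nm); concentration-response curves normalized to no-enzyme control.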
TrxR1 substrate: rat thioredoxin reductase 1 substrate activity. AID 588456. Potency, µM (doses to about 114 µM), without a hit: at the top dose activity change, negative = substrate turnover. O89049. purified TrxR1 substrate turnover, NADPH consumption readout. actives 0.01% (n = 390,000); also: nearly all actives have a fitted effect of over 50% in size
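Rat TrxR1, dispensed at 90 nM, was prereduced with 400 uM NADPH (final) for 5 min at ~22 deg C, then incubated with compound 15 min before 400 uM selenite. A first-read NADPH fluorescence drop versus no-compound background flagged substrates.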
The depositor's hits bear a star; [ ] = another dose, or the depositor's remark. In the library only some 5.2% were active in any assay of this set; here they are far more common. Calls follow the shape of the dose curve; as a rule, active = well fitted curve in the direction sought with a large enough effect; inconclusive = small, poorly fitted or top-dose-only effect, or another doubt; inactive = no such curve, though single readings can be large; an effect the other way counts as inactive or inconclusive. Unless noted, % is scaled to controls: 0 for no effect and ±100 for the full control effect; potency is read from the fitted curve at half-maximal effect.

For CCOC(=O)c1c(-c2ccccc2)csc1NC(=O)c1nc(SCC)ncc1Cl the results were TrxR1 inh 4%, VDR inhibitor 18%, IDH1 R132H inh 1% and TrxR1 substrate -9%.
Screening O=C(COC(=O)COc1ccc(Cl)cc1)NC1CCCCCC1 returned TrxR1 inh 2%, VDR inhibitor 19%, PLK1 PBD block -5%, IDH1 R132H inh 15% and TrxR1 substrate -1%.
CC(C)Oc1ccc(C(=O)NCc2ccco2)cc1 was read as TrxR1 inh 8%[57.1 µM], VDR inhibitor -5%, Sfp PPTase inh -2%, PLK1 PBD block 27µM*, IDH1 R132H inh 1% and TrxR1 substrate 9%[57.1 µM].
Screening CCOC(=O)CN1C(=O)S/C(=C\c2ccc(-c3cccc(C(=O)O)c3C)o2)C1=O returned TrxR1 inh 3%, VDR inhibitor 13%, PLK1 PBD block -7%, IDH1 R132H inh 0% and TrxR1 substrate -7%.
`COC(=O)C1C2C=CC3(CN(Cc4ccco4)C(=O)C13)O2` (stereo not drawn) gave TrxR1 inh inconclusive, VDR inhibitor 14%, Sfp PPTase inh 13µM*, PLK1 PBD block -2%, IDH1 R132H inh 2% and TrxR1 substrate 4%[57.1 µM].
For CCc1nc2ccc(C(=O)NCCN(C)C)cn2c1N(CC)CCOC the results were PLK1 PBD block 1%.
For S=C(c1ccc(-c2ccc(Cl)c(Cl)c2)o1)N1CCOCC1 the results were TrxR1 inh 28µM*, VDR inhibitor -4%, Sfp PPTase inh 16µM*, PLK1 PBD block 27µM*, IDH1 R132H inh -2% and TrxR1 substrate -7%.
O=C(COCc1cc(-c2ccc3c(c2)OCO3)on1)N1CCN(c2cccc(C(F)(F)F)c2)CC1 was read as TrxR1 inh -12%, VDR inhibitor inconclusive, Sfp PPTase inh -8%, PLK1 PBD block -12%, IDH1 R132H inh 1% and TrxR1 substrate -10%.
`COc1cc(CNc2cccc(F)c2)cc(Br)c1O` gave TrxR1 inh 13µM*, VDR inhibitor 6%, Sfp PPTase inh -22%, PLK1 PBD block -6%, IDH1 R132H inh -2% and TrxR1 substrate -1%[57.1 µM].
For Cn1cc(C(=O)O)c(=O)c2cc(S(=O)(=O)N3CCCCC3)ccc21 the results were TrxR1 inh 9%[57.1 µM], VDR inhibitor 8%, IDH1 R132H inh -13% and TrxR1 substrate -3%[57.1 µM].
Screening CCOC(=O)c1cnc(-n2nc(C)cc2C)nc1NCc1ccccc1 returned TrxR1 inh -11%, VDR inhibitor -7%, Sfp PPTase inh -12%, PLK1 PBD block -2%, IDH1 R132H inh -3% and TrxR1 substrate -8%.
Screening CCCCCc1ccc(OCCC[n+]2ccccc2)c(CCCCC)c1 returned TrxR1 inh -2%[57.1 µM], VDR inhibitor 4%, Sfp PPTase inh 16µM*, PLK1 PBD block -8%, IDH1 R132H inh 5% and TrxR1 substrate 8%[57.1 µM].
Screening O=C(/C=C/c1cccc([N+](=O)[O-])c1)OCC(=O)c1ccccc1 returned TrxR1 inh 12%, VDR inhibitor -9%, Sfp PPTase inh 6%, PLK1 PBD block 2%, IDH1 R132H inh 4% and TrxR1 substrate 2%.
For COC(=O)NC1c2ccccc2Oc2ccc(C)cc21 (stereo not drawn) the results were TrxR1 inh 21%, VDR inhibitor 9%, Sfp PPTase inh 9%, PLK1 PBD block -9%, IDH1 R132H inh 12% and TrxR1 substrate 5%.
`CCN(CC)C(=O)CSc1nc2c(sc(=S)n2-c2ccccc2)c(=O)n1Cc1ccco1` gave TrxR1 inh inconclusive, VDR inhibitor 40µM*, Sfp PPTase inh 40µM*, PLK1 PBD block 24µM*, IDH1 R132H inh 0% and TrxR1 substrate 3%.
`O=C(CCc1ccc(S(=O)(=O)NC2CCCCC2)cc1)Nc1ccccc1` gave TrxR1 inh 19%[57.1 µM], VDR inhibitor -12%, Sfp PPTase inh 18%, PLK1 PBD block 27µM*, IDH1 R132H inh -1% and TrxR1 substrate 8%[57.1 µM].
O=C(COC(=O)c1ccc([N+](=O)[O-])o1)NCCCc1ccccc1 was read as TrxR1 inh inconclusive, VDR inhibitor 3%, PLK1 PBD block -24%, IDH1 R132H inh 16% and TrxR1 substrate -6%.
Cc1ccc2nc(SCC(=O)N3CCN(C(=O)c4ccco4)CC3)[nH]c2c1 was read as TrxR1 inh inconclusive, VDR inhibitor -4%, Sfp PPTase inh 7%, PLK1 PBD block -14%, IDH1 R132H inh 4% and TrxR1 substrate -5%.
`Cc1cccc(C(=O)n2c(=S)nc3ccccn32)c1` gave TrxR1 inh -13%[57.1 µM], VDR inhibitor 79µM*, Sfp PPTase inh 40µM*, PLK1 PBD block 24µM*, IDH1 R132H inh 3% and TrxR1 substrate -10%.
For Cc1ccc(Nc2nc(NCc3ccco3)c3ccccc3n2)cc1 the results were TrxR1 inh 11%[57.1 µM], VDR inhibitor 0%, Sfp PPTase inh 10µM*, PLK1 PBD block 4%, IDH1 R132H inh -18% and TrxR1 substrate 17%[57.1 µM].
Screening O=C(c1ccc(-c2ccc([N+](=O)[O-])cc2Cl)o1)N1CCOCC1 returned TrxR1 inh 13%, VDR inhibitor 0%, Sfp PPTase inh 40µM*, PLK1 PBD block -2%, IDH1 R132H inh 9% and TrxR1 substrate 3%.
CCCC(c1nnnn1C(C)(C)C)N1CCN(Cc2ccccc2OC)CC1 (stereo not drawn) was read as TrxR1 inh -16%, VDR inhibitor 8%, Sfp PPTase inh 56µM*, PLK1 PBD block 1%, IDH1 R132H inh 0% and TrxR1 substrate -12%.
`COc1ccc(/C=C/C(=O)NCC(=O)N/N=C/c2ccc(OC)cc2)cc1` gave TrxR1 inh 7%[57.1 µM], VDR inhibitor -5%, Sfp PPTase inh 14%, PLK1 PBD block -24%, IDH1 R132H inh -6% and TrxR1 substrate 2%.
For CCOC(=O)c1c(C)n(-c2ccc(OC)cc2)c2ccc(O)c(CN(C)C)c12 the results were TrxR1 inh 18%, VDR inhibitor -12%, Sfp PPTase inh -4%, PLK1 PBD block 30µM*, IDH1 R132H inh -9% and TrxR1 substrate 2%.
For CCOC(=O)Cc1csc(NC(=S)NC(=O)c2ccccc2)n1 the results were TrxR1 inh 3%, VDR inhibitor 5%, Sfp PPTase inh 16µM*, PLK1 PBD block inconclusive, IDH1 R132H inh 0% and TrxR1 substrate 5%.
For Cc1c(N=NC2=C(O)CC(C)(C)CC2=O)c(=O)n(-c2ccccc2)n1C the results were TrxR1 inh -30%, VDR inhibitor inconclusive, Sfp PPTase inh 40µM*, PLK1 PBD block -15%, IDH1 R132H inh 14% and TrxR1 substrate -7%.
`NC(=O)OC[C@@H]1[C@H](NC(=O)/C(=N/OCC(=O)O)c2csc(N)n2)C(=O)N1S(=O)(=O)O` gave VDR inhibitor -7% and Sfp PPTase inh inconclusive.
